Among all 310,000 compounds or so, about 1,600 (0.52%) were called active. This is one part of a sample in which actives are shown more often than they occur. A number with no mark means an inactive call.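 Rule for the calls: active = activation above the mean of controls blocked by dofetilide plus 5 SD; inactive = the rest.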
The molecules below were run against Voltage-gated inwardly rectifying potassium channel KCNH2 (Homo sapiens) (UniProt Q12809) (assay: hERG rescue from dofetilide block, primary screen, cell-based, CHO-hERG, FluxOR thallium flux, dofetilide IC70 (AID 1511;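 note: thallium influx through hERG after potassium depolarization seen as dye fluorescence rise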)). Conditions: dofetilide IC70 present, at 10 µM, hits give high values.
Voltage-gated inwardly rectifying potassium channel KCNH2 (Homo sapiens), sequence (Q12809 whole entry, looked up): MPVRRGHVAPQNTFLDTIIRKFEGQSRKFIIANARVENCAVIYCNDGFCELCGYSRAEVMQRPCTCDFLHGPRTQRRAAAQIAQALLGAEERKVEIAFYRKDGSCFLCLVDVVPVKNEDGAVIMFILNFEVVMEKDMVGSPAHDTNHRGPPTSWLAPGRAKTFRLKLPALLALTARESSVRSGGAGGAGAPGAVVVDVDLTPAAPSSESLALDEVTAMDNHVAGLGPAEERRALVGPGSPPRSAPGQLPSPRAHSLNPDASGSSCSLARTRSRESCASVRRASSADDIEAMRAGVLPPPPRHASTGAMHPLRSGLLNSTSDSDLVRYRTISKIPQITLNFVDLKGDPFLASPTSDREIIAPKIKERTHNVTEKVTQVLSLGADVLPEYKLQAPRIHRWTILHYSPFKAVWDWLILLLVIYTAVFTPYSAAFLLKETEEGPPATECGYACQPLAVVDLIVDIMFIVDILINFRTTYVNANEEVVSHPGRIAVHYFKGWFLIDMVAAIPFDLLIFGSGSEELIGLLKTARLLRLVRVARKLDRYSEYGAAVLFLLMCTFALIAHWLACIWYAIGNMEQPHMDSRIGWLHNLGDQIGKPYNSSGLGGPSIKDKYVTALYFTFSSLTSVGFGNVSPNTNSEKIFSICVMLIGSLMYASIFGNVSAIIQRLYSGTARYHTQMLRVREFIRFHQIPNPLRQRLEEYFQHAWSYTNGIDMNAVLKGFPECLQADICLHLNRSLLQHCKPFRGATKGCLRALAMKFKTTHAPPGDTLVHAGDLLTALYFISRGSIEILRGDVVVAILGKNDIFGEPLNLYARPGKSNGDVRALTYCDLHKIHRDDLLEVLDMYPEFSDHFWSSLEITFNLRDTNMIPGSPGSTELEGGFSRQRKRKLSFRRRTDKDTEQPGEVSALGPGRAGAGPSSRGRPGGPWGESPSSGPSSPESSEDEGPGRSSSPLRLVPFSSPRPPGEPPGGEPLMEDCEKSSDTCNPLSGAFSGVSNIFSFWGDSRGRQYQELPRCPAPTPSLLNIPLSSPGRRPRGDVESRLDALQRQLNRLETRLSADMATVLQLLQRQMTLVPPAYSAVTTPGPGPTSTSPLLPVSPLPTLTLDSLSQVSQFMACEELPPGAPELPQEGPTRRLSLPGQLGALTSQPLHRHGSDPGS
`CCCCOC(=O)c1ccc(NC(c2ccc(C)cc2)P(=O)(OC)OC)cc1` (stereo not drawn) gave an activation (rescue from dofetilide block), less the hit threshold of -14.4%.
`N#Cc1c(NC(=O)CSc2nc3ccccc3c(=O)n2Cc2ccco2)sc2c1CCCC2` gave an activation (rescue from dofetilide block), less the hit threshold of -16.4%.
In the case of `C=CCN1C(=O)C(Cc2ccc(OCC)cc2)SC1=Nc1ccc(C(=O)O)cc1` (stereo not drawn), the activation (rescue from dofetilide block), less the hit threshold is reported as 5.1% (active).
Molecule `O=C(O)CN(Cc1ccco1)S(=O)(=O)c1ccc(F)cc1` has an activation (rescue from dofetilide block), less the hit threshold of -6.3%.
For `CN(c1ccccc1)S(=O)(=O)c1cc(C(=O)OCC(=O)N2CCN(C(=O)c3ccco3)CC2)ccc1Cl`, the activation (rescue from dofetilide block), less the hit threshold was 5.23% (active).
With `COc1ccccc1N1CCN(c2ccc([N+](=O)[O-])nc2)CC1` the activation (rescue from dofetilide block), less the hit threshold was -22%.
`COc1ccc(CCNC(=O)CSCc2ccc(Br)cc2)cc1OC` was tested, and the activation (rescue from dofetilide block), less the hit threshold was -9.1%.
For `OC(c1nnc(-c2ccccc2)o1)c1cccs1` (stereo not drawn), the activation (rescue from dofetilide block), less the hit threshold was -10.2%.
`Cc1ccc(S(=O)(=O)N(C)CC(=O)OCC(=O)N2CC(=O)Nc3ccccc32)cc1` was tested, and the activation (rescue from dofetilide block), less the hit threshold was -8.2%.
With `COc1ccc(C2(O)C(=O)Nc3ccccc32)cc1` (stereo not drawn) the activation (rescue from dofetilide block), less the hit threshold was 4.63% (active).
For `Cc1cc2c(cc1S(=O)(=O)NCc1ccc(Cl)cc1)OCC(=O)N2`, the activation (rescue from dofetilide block), less the hit threshold was -9.71%.
`CCCCCC1CCC(c2nnc(SCC(C)=O)o2)CC1` (stereo not drawn) was tested, and the activation (rescue from dofetilide block), less the hit threshold was 5.95% (active).
`Cn1c(SCC(=O)N2CCCC2)nnc1-c1ccc2c(c1)OCO2` was tested, and the activation (rescue from dofetilide block), less the hit threshold was -8.24%.
Molecule `COc1ccc(CNC(=O)C(C)n2nc(C)c3c(C)n(-c4ccccc4)nc3c2=O)c(OC)c1` (stereo not drawn) has an activation (rescue from dofetilide block), less the hit threshold of -10.8%.
`CCOc1cc(/C=N/Nc2cc(C)nc3ccc(C)cc23)ccc1O` showed an activation (rescue from dofetilide block), less the hit threshold of -14.3%.
`Cc1cccc(C)c1NC(=O)CS(=O)CC(=O)N1CCN(c2ccccc2)CC1` (stereo not drawn) was tested, and the activation (rescue from dofetilide block), less the hit threshold was -5.6%.
For `O=c1oc2ccccc2cc1-c1cn(-c2ccccc2)c(=S)[nH]1`, the activation (rescue from dofetilide block), less the hit threshold was -6.67%.
`Nc1nnnn1/N=C/c1cccc(Br)c1` was tested, and the activation (rescue from dofetilide block), less the hit threshold was -0.31%.
`NC(=O)COc1ccc(C23CC4CC(CC(C4)C2)C3)cc1` showed an activation (rescue from dofetilide block), less the hit threshold of -4.82%.
In the case of `O=C(CN(CC1CCCO1)C(=O)CNS(=O)(=O)c1ccc(F)cc1)NCc1ccco1` (stereo not drawn), the activation (rescue from dofetilide block), less the hit threshold is reported as 4.78% (active).
For `O=C(NCC1CC1)c1onc(CSc2ccccc2)c1C(=O)NCC1CC1`, the activation (rescue from dofetilide block), less the hit threshold was -9.81%.
Molecule `CCOC(=O)CCCN1CC(O)=C(c2nc3ccccc3s2)C1=N` has an activation (rescue from dofetilide block), less the hit threshold of -12%.
With `O=C1CCN(CCCc2ccccc2)CCN1CCO` the activation (rescue from dofetilide block), less the hit threshold was 5.3% (active).
With `O=S(=O)(Nc1ccc2nc(-c3ccco3)[nH]c2c1)c1ccccc1` the activation (rescue from dofetilide block), less the hit threshold was -13.3%.
`O=[N+]([O-])c1ccc(N2CCN(c3ccc(F)cc3)CC2)cn1` gave an activation (rescue from dofetilide block), less the hit threshold of -4.38%.
`O=C(/C=C/c1cccs1)NCc1cccnc1` was tested, and the activation (rescue from dofetilide block), less the hit threshold was -8.68%.
`CCCN(CCC)S(=O)(=O)c1ccc(C(=O)NNC(=O)c2cc(OC)c(OC)c(OC)c2)cc1` gave an activation (rescue from dofetilide block), less the hit threshold of -5.35%.
With `CCOC(=O)c1c(NC(=S)NC)sc2c1CCCC2` the activation (rescue from dofetilide block), less the hit threshold was 28.9% (active).
Molecule `CC(=O)N1CCN(S(=O)(=O)c2ccc(C)c([N+](=O)[O-])c2)C1C(C)C` (stereo not drawn) has an activation (rescue from dofetilide block), less the hit threshold of -8.18%.
`O=C(CSc1nnnn1C1CCCC1)Nc1ccc2c(c1)OCCO2` was tested, and the activation (rescue from dofetilide block), less the hit threshold was 6.54% (active).
Molecule `Cc1ccc(S(=O)(=O)Oc2ccc(/C=N/NC(=O)c3c(Cl)cnn3C)cc2)cc1` has an activation (rescue from dofetilide block), less the hit threshold of -18.1%.
Work on `CCCCCN1CC(O)=C(c2nc(-c3ccc(Cl)cc3)cs2)C1=N` yielded an activation (rescue from dofetilide block), less the hit threshold of -8.57%.
In the case of `Cc1cccc(NC(=O)c2ccc3ccccc3n2)n1`, the activation (rescue from dofetilide block), less the hit threshold is reported as -1.08%.
`FC(F)(F)Oc1ccc(NC(=S)NCc2ccccc2)cc1` was tested, and the activation (rescue from dofetilide block), less the hit threshold was -9.66%.
Molecule `COc1ccc(/C=C2\SC(=N)N(c3ccc(F)cc3)C2=O)cc1` has an activation (rescue from dofetilide block), less the hit threshold of -2.33%.
`Cc1ccc2nc(-c3ccccn3)cc(C(=O)Nc3ccc4c(c3)OCO4)c2c1` showed an activation (rescue from dofetilide block), less the hit threshold of -4.32%.
`Cc1nn(CC2CC2)c(=O)n1N(C)c1ncc(C(F)(F)F)cc1Cl` showed an activation (rescue from dofetilide block), less the hit threshold of -8.88%.
`CCN1CCN(C(=O)c2ccc(CN(c3ccc(C)c(C)c3)S(C)(=O)=O)cc2)CC1` gave an activation (rescue from dofetilide block), less the hit threshold of -6.12%.
Molecule `CCc1cc2c(=O)c(-c3ccc(F)cc3)c(C(F)(F)F)oc2cc1OCC(=O)O` has an activation (rescue from dofetilide block), less the hit threshold of -11.1%.
Work on `CC1(C)Cc2c(sc(NC(=O)C(=O)N3CCOCC3)c2C#N)CO1` yielded an activation (rescue from dofetilide block), less the hit threshold of -11.7%.
`CC(C)(C)c1cc(P(=O)(c2ccccc2)c2ccccc2)ccc1O` showed an activation (rescue from dofetilide block), less the hit threshold of -11.2%.
`CCC1(C)Cc2c(sc3[nH]c(=S)n(Cc4ccccc4)c(=O)c23)CO1` (stereo not drawn) was tested, and the activation (rescue from dofetilide block), less the hit threshold was 32.2% (active).
`CC(C)c1ccc(S(=O)(=O)NC2CCCC2)cc1` was tested, and the activation (rescue from dofetilide block), less the hit threshold was -6%.
With `CC(C)CNC(=S)NC(=O)c1ccc(Cl)cc1` the activation (rescue from dofetilide block), less the hit threshold was 7.52% (active).
`CCCCn1c(N)c(N(CCOC)C(=O)c2sc3ccccc3c2Cl)c(=O)[nH]c1=O` was tested, and the activation (rescue from dofetilide block), less the hit threshold was -2.36%.
With `CCCC(C(=O)N1CCOCC1)N1C(=O)C2C3C=CC(C3)C2C1=O` (stereo not drawn) the activation (rescue from dofetilide block), less the hit threshold was 4.64% (active).
Molecule `FC(F)(F)c1ccnc(Oc2ccc(C3=NCCS3)cc2)c1` has an activation (rescue from dofetilide block), less the hit threshold of -5.42%.
Work on `COc1ccc2cc(C(=O)NCC3CCCO3)[nH]c2c1` (stereo not drawn) yielded an activation (rescue from dofetilide block), less the hit threshold of -3.17%.
